# Test results as given in PubChem BioAssay AID1532 (PCMD, 2009).
# Among all 110,000 compounds or so, about 420 (0.38%) were called active. Cut-off read from the data, not from the text of the source: active = inhibition above about 30% (passing the limit was not always enough); inconclusive = no clear call, values can overlap the other calls. What follows is part of a selection rich in actives, with near analogues and random picks from the rest.
# Test system: RmlC (dTDP-4-dehydrorhamnose 3,5-epimerase) and RmlD (dTDP-4-dehydrorhamnose reductase), coupled enzyme assay
# Assay: RmlC and RmlD coupled enzyme inhibitors, primary screen, biochemical, 384-well, compound mixtures, retest (AID 1532)
# Details: 384-well mixture HTS, at 5.5 µM, stronger effect = higher value
# [1] = measured here: mean retest inhibition
SMILES,inhibition,inhibition [1] [%]
Cn1ccnc1-c1nnn(-c2ccc(F)cc2)n1,-8.61% (inactive),–
Cc1nc(-c2ccccc2)sc1C1(C)CC(c2cccnc2)=NO1 (configuration not stated),1.85% (inactive),–
COC(=O)COc1ccc2oc(=O)cc(C)c2c1,10.6% (inactive),–
CC(=O)N[C@H]1[C@H]([C@H](O)[C@H](O)CO)OC(C(=O)O)=C[C@@H]1O,1.59% (inactive),–
C=C1CCN([C@@H](Cc2ccccc2)C(=O)N2CCOCC2)S(=O)(=O)c2ccccc21,-7.13% (inactive),–
COc1ccc(CN2CC[C@H]3C=CC[C@@H](C(=O)N4CCOCC4)[C@H]3C2=O)cc1OC,7.97% (inactive),–
CCO[C@H]1OC(C(=O)O)=C[C@@H](C2CCCCC2)[C@@H]1CCCO,-6.81% (inactive),–
COC(=O)C1=C(C(=O)OC)[C@@H]2N(C)c3ccccc3[C@@]23C[C@@H](C(=O)OC)N(C(C)=O)C3=N1,1.9% (inactive),–
COc1cc(OC)c2ccc(=O)oc2c1C(CCN1CCN(c2ccccc2)CC1)c1ccc2c(c1)OCO2 (configuration not stated),-3.48% (inactive),–
O=C(NCc1cc(C(F)(F)F)cc(C(F)(F)F)c1)C1CC(c2cccc(F)c2)=NO1 (configuration not stated),2.58% (inactive),–
C#CCOCCOCCOCCNc1nc(N2CCN(C(=O)[C@H](CCC(=O)O)n3cc(C(N)CO)nn3)CC2)nc(N2CCN(C(=O)[C@H](CCCCN)n3cc(C(N)[C@H](C)CC)nn3)CC2)n1 (some centres not stated),2.59% (inactive),–
COC(C[C@@H]1O[C@@H]1C(=O)[C@@H](C)OCc1ccccc1)OC,13.7% (inactive),–
C#CCOCCOCCOCCNc1nc(N2CCN(C(=O)[C@H](CCC(=O)O)n3cc(C(N)CO)nn3)CC2)nc(N2CCN(C(=O)[C@H](CCCCN)n3cc(C(N)CC(C)C)nn3)CC2)n1 (some centres not stated),12.9% (inactive),–
CCOC(=O)/C=C/c1ccc(C(F)(F)F)cc1S(=O)(=O)NC(C)(C)C,32.4% (inactive),-3.06
CC(C)(C)n1nc(Cc2cccc3ccccc23)c(C#N)c1N,-12.7% (inactive),–
NC(=O)c1sc2nc3c(c(-c4ccccc4)c2c1N)CCC3,-14.4% (inactive),–
CCC(C)[C@@H](C(=O)N1CCNCC1)n1cc(CCCCN)nn1 (some centres not stated),-10% (inactive),–
Cc1nc(C(=O)Nc2ccc(Cl)cc2)sc1C1(C)CC(c2ccccc2)=NO1 (configuration not stated),7.11% (inactive),–
CC(=O)Nc1sc2c(c1C(c1cccc(F)c1)N1CCN(CCO)CC1)CCCC2 (configuration not stated),-13.5% (inactive),–
COc1ccc(CNC(=O)C2(CC3CC(c4ccccc4)=NO3)CCN(C(=O)c3cccc(O)c3)CC2)cc1 (configuration not stated),-4.7% (inactive),–
c1ccc(-c2cn3c(n2)CCc2ccc4cccnc4c2-3)cc1,-52.8% (inactive),–
COc1ccc(OC)c2[nH]c(=O)c(CCNC(=O)C(C)(C)C)cc12,8.84% (inactive),–
CN1CCCc2cc(C#N)c(=O)[nH]c21,48.2% (active),113
O=C(Nc1ccccc1)c1ccccc1NC(=O)C(F)(F)F,8.91% (inactive),–
CC(C)(C)OC(=O)NCCCC1=CC2=CC(=O)C(C)(OC(=O)c3ccco3)C(=O)C2=CO1 (configuration not stated),-13.3% (inactive),–
COc1ccc(C#Cc2c(-c3ccc(OC)cc3)oc3ccc(-c4ccc5c(c4)OCO5)cc23)cc1,–,110

SMILES,inhibition,inhibition [1] [%]
CCOC(=O)c1ccc(NC(=O)c2c(N)n(C)c(=O)[nH]c2=O)cc1,8.64% (inactive),–
c1ccc(-c2ccnc3nc(-n4cccc4)nn23)cc1,-3.61% (inactive),–
O=C(NC1CC1)C1=C[C@H](c2c[nH]c3ccccc23)C[C@H](OCc2ccc(CO)cc2)O1,7.9% (inactive),–
CCOC(=O)c1ccccc1NC(=O)c1c(N)n(C)c(=O)[nH]c1=O,7.68% (inactive),–
O=C(NCC1CC1)c1onc(CSc2ccccc2)c1C(=O)NCC1CC1,-3.31% (inactive),–
COc1ccc(-c2csc(N3CCN(Cc4ccc5c(c4)OCO5)CC3)n2)cc1,25.8% (inactive),–
COC(=O)Cc1cc(=O)oc2c(C)c(O)ccc12,115% (active),108
COC(C/C=C/C(=O)[C@@H](C)OCc1ccccc1)OC,9.13% (inactive),–
Cc1cccc(NC(=O)c2sc3nc4c(c(-c5ccco5)c3c2N)CCC4)c1,20.3% (inactive),–
CCOC(=O)C[C@H]1c2ccc(C(F)(F)F)cc2S(=O)(=O)N1c1ccccc1,-16.1% (inactive),–
CCCc1cc(=O)oc2c(C)c(O)c(CN3CCCCC3)cc12,125% (inactive),66.6
COC(=O)CCCC1=CC2=CC(=O)C(C)(OC(=O)c3cccs3)C(=O)C2=CN1c1cccc(C#N)c1 (configuration not stated),-9.55% (inactive),–
O=C1CC2(CCCC2)Oc2ccc(Cl)cc21,2.74% (inactive),–
CC(NC(=O)Nc1ccccc1)C(c1cccs1)N1CCN(c2ccccc2)CC1 (configuration not stated),10.1% (inactive),–
CCC(=O)Nc1cccc(C2=NOC3(C2)C[C@@H](C(N)=O)N(C(=O)c2cc([N+](=O)[O-])cc([N+](=O)[O-])c2C)C3)c1 (some centres not stated),4.35% (inactive),–
O=C1NC[C@@H](Cc2ccc(O)cc2)N(CCc2cccc(F)c2)C1=O,6.42% (inactive),–
COc1ccc(C(CC(=O)N2CCN(c3ccccc3)CC2)c2c(O)cc(OC)cc2OC)cc1 (configuration not stated),0.73% (inactive),–
CC(C)=CCC/C(C)=C/C(=O)O,2.81% (inactive),–
CN(Cc1ccccc1)C(=O)COc1ccccc1,-9.33% (inactive),–
CC(=O)Nc1ccc(NC(=O)c2sc3nc4c(c(-c5ccc(C)cc5)c3c2N)CCC4)cc1,47.9% (active),82.8
COc1cccc(-c2nnc(N(C)C(=O)c3ccno3)s2)c1,11.7% (inactive),–
C[C@@H]1NC(=O)c2cc([N+](=O)[O-])cc(F)c2NCCC[C@@H](C(N)=O)NC(=O)[C@H](CC(N)=O)NC1=O,5.67% (inactive),–
C#CCOCCOCCOCCNc1nc(N2CCN(C(=O)[C@H](Cc3ccc(O)cc3)n3cc(C(N)CC(C)C)nn3)CC2)nc(N2CCN(C(=O)[C@H](CCC(=O)O)n3cc(C(N)[C@H](C)CC)nn3)CC2)n1 (some centres not stated),7.73% (inactive),–
NC(=O)CC(NC(=O)Cc1cccc2ccccc12)c1ccc(NCc2cc(F)ccc2F)c([N+](=O)[O-])c1 (configuration not stated),-7.96% (inactive),–
CN(C(=O)C1CCOC1)c1nnc(-c2cccnc2)s1 (configuration not stated),-5.38% (inactive),–
CC(=O)Nc1cccc(-c2cnc3ccccc3n2)c1,13.8% (inactive),–
